Data taken from the OligoGym collection.

target: P2RX3; test: pooled miR-30 sensor sort-seq; sequence = guide strand; settings: shRNA
Also: reference of the scale not given here.

**Q.** With TTCAGTAACAATCATCTTGGTG as the sequence, how does the sensor-assay potency score (higher = more potent) read?
**A.** Its sensor-assay potency score (higher = more potent) is -0.0732.

**Q.** Which sensor-assay potency score (higher = more potent) does the source give for TATACCAGCACGTCGAAGCGGA here?
**A.** Its sensor-assay potency score (higher = more potent) is -0.313.

**Q.** TTCACAACCACCGACTTGGTGG was tested. Which sensor-assay potency score (higher = more potent) did it give?
**A.** Its sensor-assay potency score (higher = more potent) is -0.566.

**Q.** Which sensor-assay potency score (higher = more potent) does the source give for TTCACCTTGGTTACCACCGAGG here?
**A.** The sensor-assay potency score (higher = more potent) was -0.997.

**Q.** TTGAACTTGCCAGCATTCCCGT was tested. Which sensor-assay potency score (higher = more potent) did it give?
**A.** Its sensor-assay potency score (higher = more potent) is -1.02.

**Q.** Which sensor-assay potency score (higher = more potent) does the source give for TTGAGCAGGATGATGTCACAGA here?
**A.** The sensor-assay potency score (higher = more potent) was 0.136.

target: P2RY12; test: as above; settings: shRNA

**Q.** Which sensor-assay potency score (higher = more potent) does the source give for TTCACATTCTTGTCTCTCGGCT here?
**A.** Its sensor-assay potency score (higher = more potent) is -0.666.

**Q.** With ATTTGGGTCACCACCATCCTGT as the sequence, how does the sensor-assay potency score (higher = more potent) read?
**A.** Its sensor-assay potency score (higher = more potent) is -0.843.

**Q.** Which sensor-assay potency score (higher = more potent) does the source give for TAATTTACTATTTCATGCCAGA here?
**A.** Its sensor-assay potency score (higher = more potent) is -0.703.

**Q.** TTCTTGTCTCTCGGCTGCCTGT was tested. Which sensor-assay potency score (higher = more potent) did it give?
**A.** Its sensor-assay potency score (higher = more potent) is -1.33.

**Q.** How did the sensor-assay potency score (higher = more potent) turn out when TTATTATTAACTTAGTTGCTTC was run?
**A.** Its sensor-assay potency score (higher = more potent) is -0.642.

**Q.** With TAAAGTTTGATTTACTCCGGAT as the sequence, how does the sensor-assay potency score (higher = more potent) read?
**A.** Its sensor-assay potency score (higher = more potent) is -0.511.

**Q.** With TTTCATGCCAGACTAGACCGAA as the sequence, how does the sensor-assay potency score (higher = more potent) read?
**A.** Its sensor-assay potency score (higher = more potent) is -0.342.

**Q.** For TTAACTTAGTTGCTTCTTCGTC, which sensor-assay potency score (higher = more potent) is on record?
**A.** Its sensor-assay potency score (higher = more potent) is -0.236.

**Q.** Which sensor-assay potency score (higher = more potent) does the source give for TTATTAACTTAGTTGCTTCTTC here?
**A.** Its sensor-assay potency score (higher = more potent) is 0.717.

**Q.** With TTGACGTTCACCTTTTTCCTGG as the sequence, how does the sensor-assay potency score (higher = more potent) read?
**A.** Its sensor-assay potency score (higher = more potent) is 0.386.

**Q.** For TTAACCACAGAGTGCTCTCTTT, which sensor-assay potency score (higher = more potent) is on record?
**A.** Its sensor-assay potency score (higher = more potent) is -0.668.

**Q.** TAATATTTTTACTTAGCGCTTT was tested. Which sensor-assay potency score (higher = more potent) did it give?
**A.** Its sensor-assay potency score (higher = more potent) is 0.117.

target: P2RY4; test: as above; settings: shRNA

**Q.** TAGCAAACAAGAGTGACCAGGC was tested. Which sensor-assay potency score (higher = more potent) did it give?
**A.** The sensor-assay potency score (higher = more potent) was 0.861.

**Q.** TAGGAGTAGAGCAGCTACTGTC was tested. Which sensor-assay potency score (higher = more potent) did it give?
**A.** Its sensor-assay potency score (higher = more potent) is -0.823.

**Q.** For TAGAGCAGCTACTGTCCTGGGG, which sensor-assay potency score (higher = more potent) is on record?
**A.** The sensor-assay potency score (higher = more potent) was 0.0671.

**Q.** Which sensor-assay potency score (higher = more potent) does the source give for TTGACAATGTTCAGTACTCGGC here?
**A.** Its sensor-assay potency score (higher = more potent) is -0.264.

**Q.** How did the sensor-assay potency score (higher = more potent) turn out when TTCCAATAGAAAAGAAAGCGGA was run?
**A.** The sensor-assay potency score (higher = more potent) was -0.289.

**Q.** Which sensor-assay potency score (higher = more potent) does the source give for TAGAGCACAGGATCCAGGCAGC here?
**A.** The sensor-assay potency score (higher = more potent) was -0.928.

**Q.** With TTGAAATCCTCATCAAACCAAC as the sequence, how does the sensor-assay potency score (higher = more potent) read?
**A.** The sensor-assay potency score (higher = more potent) was -1.03.

**Q.** Which sensor-assay potency score (higher = more potent) does the source give for AGTAGAGCAGCTACTGTCCTGG here?
**A.** The sensor-assay potency score (higher = more potent) was -1.37.

**Q.** Which sensor-assay potency score (higher = more potent) does the source give for AAGACGACTGTGCAGAGCCTGG here?
**A.** Its sensor-assay potency score (higher = more potent) is -1.35.

**Q.** How did the sensor-assay potency score (higher = more potent) turn out when TGAACTTGAAATCCTCATCAAA was run?
**A.** The sensor-assay potency score (higher = more potent) was -1.05.

**Q.** For ATAGCAAACAAGAGTGACCAGG, which sensor-assay potency score (higher = more potent) is on record?
**A.** The sensor-assay potency score (higher = more potent) was -0.888.

**Q.** How did the sensor-assay potency score (higher = more potent) turn out when TAGCGGTGCACGCTGATGCAGG was run?
**A.** Its sensor-assay potency score (higher = more potent) is -1.24.

target: P2RY6; test: as above; settings: shRNA

**Q.** AGTTGCTTGAAGTTCTCGCGGT was tested. Which sensor-assay potency score (higher = more potent) did it give?
**A.** Its sensor-assay potency score (higher = more potent) is -0.308.

**Q.** How did the sensor-assay potency score (higher = more potent) turn out when TCGCGGTAGACACAGGTGGTGG was run?
**A.** The sensor-assay potency score (higher = more potent) was -1.81.

**Q.** With TTGGTGAGCTTCTGGGTCCTGT as the sequence, how does the sensor-assay potency score (higher = more potent) read?
**A.** The sensor-assay potency score (higher = more potent) was -0.191.

**Q.** For ATAGTTGTAGATGAGCAGGGGC, which sensor-assay potency score (higher = more potent) is on record?
**A.** The sensor-assay potency score (higher = more potent) was 0.421.

**Q.** How did the sensor-assay potency score (higher = more potent) turn out when TTTTGTGAGCACCTTAATGTGG was run?
**A.** The sensor-assay potency score (higher = more potent) was -0.636.

**Q.** How did the sensor-assay potency score (higher = more potent) turn out when TTGGGCATAGTTGTAGATGAGC was run?
**A.** Its sensor-assay potency score (higher = more potent) is -1.06.

**Q.** Which sensor-assay potency score (higher = more potent) does the source give for TTGGCATAGAAGAGGAAGCGGA here?
**A.** The sensor-assay potency score (higher = more potent) was -1.

**Q.** How did the sensor-assay potency score (higher = more potent) turn out when TTCTGTAGGAGCTCATGTGGTC was run?
**A.** The sensor-assay potency score (higher = more potent) was -0.257.

**Q.** With TTTAGGGTGTACACGGCCGTGC as the sequence, how does the sensor-assay potency score (higher = more potent) read?
**A.** The sensor-assay potency score (higher = more potent) was -0.557.

**Q.** For TTCTCGCGGTAGACACAGGTGG, which sensor-assay potency score (higher = more potent) is on record?
**A.** The sensor-assay potency score (higher = more potent) was -0.894.
